SMILES strings stand for the structures. About 79,000 compounds went through this panel and 15% of them were active in at least one assay; those are over-represented in the sample as a whole. Calls of active or inactive are those of the source. No stated cut-off is given here; in the data, active means growth inhibition above about 70%; inactive means the rest. Where a SMILES comes first, the peptide text is derived from it. [ ]: non-standard residue; d: D form. The star is where a group is joined. mTyr = N[CH](Cc1cccc(O)c1)C(=O)O; Cbz = O=C(OCc1ccccc1)*; OBn = c1ccc(CO*)cc1

One assay can be described thus: NCI Yeast Anticancer Drug Screen. Data for the rad50 strain (AID 155).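 Further: 0% = growth of vehicle-only cultures of the same strain.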 The following applies: S. cerevisiae rad50 strain growth inhibition; at 50.0 µM (retest, dose inferred, filed as 5.0); stronger effect = higher value. The method, boiled down:
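Vehicle-treated cultures provide the reference for the growth inhibition reported for compound-exposed, repair-deficient yeast.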
For `CC12CCC(c3sc(N)c(C#N)c31)C2(C)C` (stereo not given), the growth inhibition was -34% (inactive).

For `O=C1/C(=C/c2cccc(F)c2)CCCc2ccccc21`, the growth inhibition was 50% (inactive).

Take `CC(=O)N[C@H]1CC[C@H]2[C@@H]3CCC4=CC(=O)CC[C@]4(C)[C@H]3CC[C@]12C`: the growth inhibition is 94% (active).

As for `C/C(=N/O)c1ccc2c(c1)C(=NO)c1cc(/C(C)=N/O)ccc1-2`, the growth inhibition was 98% (active).

For `Cc1cccc(N2C(c3ccccc3)c3ccc(C)cc3NS2=O)c1` (stereo not given), the growth inhibition was -1% (inactive).

For the compound `[Pt].c1ccc(P(CCP(CCP(c2ccccc2)c2ccccc2)CCP(c2ccccc2)c2ccccc2)c2ccccc2)cc1`, the growth inhibition was 83% (active).

Consider `Cc1cc(I)ccc1NC(=S)Nc1ccccc1F`, for which the growth inhibition was 62% (inactive).

Turning to `FC(F)(F)c1ccccc1NC(=S)SCc1ccc(Cl)cc1`, the growth inhibition is 53% (inactive).

Regarding `COC(=O)C1(C)CC2C(C)(CCC3(C)C4=CC=C5C(=CC(=O)C(O)=C5C)C4(C)CCC23C)CC1O` (stereo not given), the growth inhibition was 98% (active).

With `CC1CCC(=NNC(N)=O)CC1` (stereo not given), the growth inhibition is -6% (inactive).

With `CCOC(=O)C(NS(=O)(=O)c1ccccc1)(C(F)(F)F)P(=O)(OCC(C)C)OCC(C)C` (stereo not given), the growth inhibition was -2% (inactive).

As to `O=[N+]([O-])c1ccc(/C=N/NC2=CS(=O)(=O)C=C2)cc1`, the growth inhibition was 17% (inactive).

Regarding `CC(C)c1ccc2c(c1)CCC1C(C)(CNC(=O)S)CCCC21C.[Zn+2]` (stereo not given), the growth inhibition was 13% (inactive).

For the compound `Cc1ccc(N=Nc2sc(N)nc2C)cc1C`, the growth inhibition is -57% (inactive).

Regarding `CC(C)(C)C1CCC2c3c([nH]c4ccccc34)C3C(=O)N(c4ccc(C(=O)O)cc4)C(=O)C3C2C1` (stereo not given), the growth inhibition was 98% (active).

Take `O=C(CBr)Nc1ccc(Cc2ccc(NC(=O)CBr)cc2)cc1`: the growth inhibition was -4% (inactive).

`O=c1[nH]c2c([N+](=O)[O-])cc(Cl)cc2nc1/C=C(\O)c1ccc(Cl)cc1`: the growth inhibition was 91% (active).

As to `CCOC(=O)C1=C(N)N(S(=O)(=O)c2ccc(C)cc2)CCC(C(=O)OC)=C1`, the growth inhibition was -4% (inactive).

Turning to `CC(C)=CC(=O)OC(CCCc1ccccc1)c1ccc2c(c1)OCO2` (stereo not given), the growth inhibition was -5% (inactive).

As to `OCCN(CCO)c1cc(/C=C/c2ccnc3ccccc23)nc2ccccc12`, the growth inhibition is 32% (inactive).

With `CCCCCCCCCCCC(=O)OCC1CO1` (stereo not given), the growth inhibition is -26% (inactive).

`CCCCCCCCCCCCCCCCCC1=NCCN1`: the growth inhibition is 98% (active).

Take `CC(=O)OCC1OC(OC2C=C(O[Si](C)(C)C)C[C@H]3C(=O)C=CC(=O)[C@@H]23)C(OC(C)=O)C(OC(C)=O)C1OC(C)=O` (stereo not given in full): the growth inhibition is 96% (active).

Take `C[C@]12CC[C@H]3[C@@H](CCC4=CC(=O)CC[C@@]43C)[C@@H]1CC[C@@H]2C(=O)C=O`: the growth inhibition is 42% (inactive).

As for `CCCCCC(O)C(C)CO` (stereo not given), the growth inhibition is -3% (inactive).

Consider `CC(=O)Oc1ccc(-c2ccccc2)cc1Br`, for which the growth inhibition is 99% (active).

Take `COC(=O)C(Cc1cccc(O)c1)NC(=O)C(CC(=O)OCc1ccccc1)NC(=O)OCc1ccccc1` (stereo not given) (Cbz-Asp(OBn)-[mTyr]-OMe; configuration not given here): the growth inhibition is 70% (active).

For `CCC(CO)Nc1nc2cc(Br)ccc2c2ccc(Br)cc12` (stereo not given), the growth inhibition was 92% (active).

In the case of `Cc1cc(Br)ccc1NC(=O)/C=C/C(=O)O`, the growth inhibition was -36% (inactive).

For the compound `CCO/C=C1N=C(/C=C/c2ccccc2Cl)OC/1=O`, the growth inhibition is 84% (active).

Regarding `O=S(=O)(Nc1ccccc1C(F)(F)F)c1ccc(F)cc1`, the growth inhibition is 49% (inactive).

As to `N#CSCC(=O)c1ccc2ccccc2c1`, the growth inhibition is 99% (active).

Take `O=[N+]([O-])/C(Cl)=C(\Nc1ccccc1)C(Cl)=C(Cl)Cl`: the growth inhibition is 99% (active).

As for `C/C(=N/NC(=O)c1ccccc1S(N)(=O)=O)C(CN1CCCCC1)C(C1=C(O)C2C=CC=CC2OC1=O)c1ccccc1` (stereo not given), the growth inhibition is 41% (inactive).

`N#Cc1c([N+](=O)[O-])cc(C(F)(F)F)cc1[N+](=O)[O-]`: the growth inhibition was 99% (active).

Regarding `CCCCCCCCCCCCO`, the growth inhibition is 23% (inactive).

`S=C(N/N=C/c1ccccn1)N1CC2CCC(CC2)C1`: the growth inhibition is 100% (active).

As to `ClC1(c2ccccc2)c2ccccc2-c2ccccc21`, the growth inhibition is 98% (active).

In the case of `Cc1ccc(SCC#CC#CCS(=O)c2ccc(C)cc2)cc1` (stereo not given), the growth inhibition is 98% (active).

For `CCCCCCCOc1ccc(C=O)cc1OC`, the growth inhibition was 41% (inactive).

The assay is the same for the next values; noted with them: S. cerevisiae rad50 strain growth inhibition; at 50.0 µM; stronger effect = higher value.
Take `CC12CCC(c3sc(N)c(C#N)c31)C2(C)C` (stereo not given): the growth inhibition is 39% (inactive).

As to `O=C1/C(=C/c2cccc(F)c2)CCCc2ccccc21`, the growth inhibition is 70% (active).

For the compound `CC(=O)N[C@H]1CC[C@H]2[C@@H]3CCC4=CC(=O)CC[C@]4(C)[C@H]3CC[C@]12C`, the growth inhibition was 33.2% (inactive).

In the case of `C/C(=N/O)c1ccc2c(c1)C(=NO)c1cc(/C(C)=N/O)ccc1-2`, the growth inhibition was 89.9% (active).

Consider `Cc1cccc(N2C(c3ccccc3)c3ccc(C)cc3NS2=O)c1` (stereo not given), for which the growth inhibition is 98.7% (active).

For `[Pt].c1ccc(P(CCP(CCP(c2ccccc2)c2ccccc2)CCP(c2ccccc2)c2ccccc2)c2ccccc2)cc1`, the growth inhibition is 71.2% (active).

Take `Cc1cc(I)ccc1NC(=S)Nc1ccccc1F`: the growth inhibition was 90.7% (active).

For `FC(F)(F)c1ccccc1NC(=S)SCc1ccc(Cl)cc1`, the growth inhibition was 97% (active).

In the case of `COC(=O)C1(C)CC2C(C)(CCC3(C)C4=CC=C5C(=CC(=O)C(O)=C5C)C4(C)CCC23C)CC1O` (stereo not given), the growth inhibition is 85.8% (active).

As for `CC1CCC(=NNC(N)=O)CC1` (stereo not given), the growth inhibition is 3.9% (inactive).

With `CCOC(=O)C(NS(=O)(=O)c1ccccc1)(C(F)(F)F)P(=O)(OCC(C)C)OCC(C)C` (stereo not given), the growth inhibition was 98.5% (active).

With `O=[N+]([O-])c1ccc(/C=N/NC2=CS(=O)(=O)C=C2)cc1`, the growth inhibition is 0.8% (inactive).

As to `CC(C)c1ccc2c(c1)CCC1C(C)(CNC(=O)S)CCCC21C.[Zn+2]` (stereo not given), the growth inhibition is -8.15% (inactive).

On to `Cc1ccc(N=Nc2sc(N)nc2C)cc1C`, for which the growth inhibition was 64% (inactive).

With `CC(C)(C)C1CCC2c3c([nH]c4ccccc34)C3C(=O)N(c4ccc(C(=O)O)cc4)C(=O)C3C2C1` (stereo not given), the growth inhibition was 96.3% (active).

In the case of `O=C(CBr)Nc1ccc(Cc2ccc(NC(=O)CBr)cc2)cc1`, the growth inhibition was 97.3% (active).

Turning to `O=c1[nH]c2c([N+](=O)[O-])cc(Cl)cc2nc1/C=C(\O)c1ccc(Cl)cc1`, the growth inhibition was 96.8% (active).

Consider `CCOC(=O)C1=C(N)N(S(=O)(=O)c2ccc(C)cc2)CCC(C(=O)OC)=C1`, for which the growth inhibition was 30.4% (inactive).

For the compound `CC(C)=CC(=O)OC(CCCc1ccccc1)c1ccc2c(c1)OCO2` (stereo not given), the growth inhibition was -4.6% (inactive).

For `OCCN(CCO)c1cc(/C=C/c2ccnc3ccccc23)nc2ccccc12`, the growth inhibition is 60.5% (inactive).

Regarding `CCCCCCCCCCCC(=O)OCC1CO1` (stereo not given), the growth inhibition was -11.7% (inactive).

`CCCCCCCCCCCCCCCCCC1=NCCN1`: the growth inhibition was 54% (inactive).

For `CC(=O)OCC1OC(OC2C=C(O[Si](C)(C)C)C[C@H]3C(=O)C=CC(=O)[C@@H]23)C(OC(C)=O)C(OC(C)=O)C1OC(C)=O` (stereo not given in full), the growth inhibition is 58.6% (inactive).

Consider `C[C@]12CC[C@H]3[C@@H](CCC4=CC(=O)CC[C@@]43C)[C@@H]1CC[C@@H]2C(=O)C=O`, for which the growth inhibition was 67.2% (inactive).

With `CCCCCC(O)C(C)CO` (stereo not given), the growth inhibition was 12.8% (inactive).

As for `CC(=O)Oc1ccc(-c2ccccc2)cc1Br`, the growth inhibition is 93.6% (active).

`COC(=O)C(Cc1cccc(O)c1)NC(=O)C(CC(=O)OCc1ccccc1)NC(=O)OCc1ccccc1` (stereo not given) (Cbz-Asp(OBn)-[mTyr]-OMe; configuration not given here): the growth inhibition is 77.2% (active).

With `CCC(CO)Nc1nc2cc(Br)ccc2c2ccc(Br)cc12` (stereo not given), the growth inhibition was 92.6% (active).

Turning to `Cc1cc(Br)ccc1NC(=O)/C=C/C(=O)O`, the growth inhibition was 0.1% (inactive).

Consider `CCO/C=C1N=C(/C=C/c2ccccc2Cl)OC/1=O`, for which the growth inhibition is 65% (inactive).

As for `O=S(=O)(Nc1ccccc1C(F)(F)F)c1ccc(F)cc1`, the growth inhibition is 80.6% (active).

Turning to `N#CSCC(=O)c1ccc2ccccc2c1`, the growth inhibition is 90.8% (active).

As to `O=[N+]([O-])/C(Cl)=C(\Nc1ccccc1)C(Cl)=C(Cl)Cl`, the growth inhibition was 88.2% (active).

Regarding `C/C(=N/NC(=O)c1ccccc1S(N)(=O)=O)C(CN1CCCCC1)C(C1=C(O)C2C=CC=CC2OC1=O)c1ccccc1` (stereo not given), the growth inhibition was 89.7% (active).

Take `N#Cc1c([N+](=O)[O-])cc(C(F)(F)F)cc1[N+](=O)[O-]`: the growth inhibition was 99.5% (active).

Regarding `CCCCCCCCCCCCO`, the growth inhibition is 64.4% (inactive).

As for `S=C(N/N=C/c1ccccn1)N1CC2CCC(CC2)C1`, the growth inhibition is 90.2% (active).

`ClC1(c2ccccc2)c2ccccc2-c2ccccc21`: the growth inhibition is 92.2% (active).

Take `Cc1ccc(SCC#CC#CCS(=O)c2ccc(C)cc2)cc1` (stereo not given): the growth inhibition is 98.3% (active).

Turning to `CCCCCCCOc1ccc(C=O)cc1OC`, the growth inhibition is 7.3% (inactive).

The values above are taken from PubChem BioAssay (NCI).
